Shown are actives, neighbours in structure and some others; about 19% of the full set was active somewhere.
DT40 TDP1 CPT: DT40-hTDP1 cell growth loss with CPT. Potency, µM (titrated, usually from 46.2 µM), usual class: inhibitors. chicken DT40 Tdp1-/-;hTDP1 cells + 20 nM CPT, ATP luminescence, 48 h. hit rate 12% among 420,000; note: nearly all actives have a fitted effect of over 55% in size
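Chicken DT40 Tdp1-/- cells complemented with human TDP1, 400 cells/well, exposed to compounds plus 20 nM camptothecin for at least 48 h at 37 C; viability read as ATP content by CellTiter-Glo luminescence.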
HT1080 IDH1KD tx: toxicity to HT-1080 IDH1 knockdown cells (counter line); HT-1080 IDH1 knockdown viability, ATP luminescence, 48 h; Potency, µM (top dose mostly 46.1 µM), hits mostly cytotoxic; hit rate 2% among 360,000
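Assay cells: HT-1080 with IDH1 knockdown, 750 per well, RPMI/5% FBS. Exposure: 48 h at 37 °C following 2 h pre-incubation. Read: CellTiter-Glo luminescence; fitted concentration-response, curve class assigned.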
HT1080-NT tox: kills 2HG-producing HT-1080-NT fibrosarcoma cells. HT-1080-NT fibrosarcoma viability, CellTiter-Glo ATP luminescence, 48 h. Potency, µM (titrated, usually from 46.1 µM), actives largely listed as cytotoxic. hit rate 1.6% among 360,000. AID 686970;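 note: NT is the 2HG producing partner of a matched IDH1 knockdown line; nearly all actives have a fitted effect of over 55% in size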
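Read-out is CellTiter-Glo luminescence after 10 minutes at room temperature, following 48 hours' compound treatment of HT-1080-NT cells (750 cells/well, RPMI, 5% FBS, 37 degrees C).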
DT40 TDP1 no CPT: qHTS for Inhibitors of human tyrosyl-DNA phosphodiesterase 1 (TDP1): qHTS in cells in absence of CPT | DT40 Tdp1-/- hTDP1 cells, no CPT, ATP luminescence, 48 h | Potency, µM (titrated, usually from 46.2 µM), usual class: inhibitors | hit rate 15% among 420,000 | AID 686978, 2013; note: nearly all actives have a fitted effect of over 55% in size
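Chicken DT40 Tdp1-/- cells complemented with human TDP1, screened without camptothecin (DMSO vehicle only), 400 cells/well. Compounds pin-transferred, cells incubated at 37 °C for at least 48 hr. Growth read as ATP-dependent luminescence (CellTiter-Glo, 30 min at RT).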
IL1B secr inh: blocks inflammasome-driven IL-1 beta release; THP-1 LPS/ATP IL-1B secretion, AlphaLISA, 16 h; active compounds read low; activity change, % at 57.5 µM; hit rate 4.7% among 360,000; AID 743279; in the data active = activity change below about -50%; inconclusive = mostly about -30% to -49%
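THP-1 cells pretreated 1 hr with compounds (up to 57.5 uM final), then stimulated with LPS (250 ng/mL final) plus ATP (1.25 mM final); secreted IL-1B measured by AlphaLISA after 16 hr, decreased signal indicating inhibition.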
A number is an active result; n = inactive; u = inconclusive; x = not tested or not shown; [ ] = remark or other dose. Unless noted, calls come from the whole dose curve; as a rule, active = well fitted curve in the direction sought with a large enough effect; inconclusive = small, poorly fitted or top-dose-only effect, or another doubt; inactive = no such curve, though single readings can be large; an effect the other way counts as inactive or inconclusive.

SMILES	DT40 TDP1 CPT	HT1080 IDH1KD tx	HT1080-NT tox	DT40 TDP1 no CPT	IL1B secr inh
CCN(CC)Cc1cc(Nc2c3ccccc3nc3c4ccccc4n(C)c23)cc(CN(CC)CC)c1O	2.6µM	u	18µM	5.8µM	-113
CCN(CC)S(=O)(=O)c1cc(C(=O)Nc2cc(C)on2)c(Cl)cc1Cl	u	u	n	u	-94.3
CCOc1cc(CNCCc2ccc(S(N)(=O)=O)cc2)ccc1OCC(=O)NC1CCCCC1	u	n	n	23.1µM	n
c1ccc(-c2ccccc2OCCOCCN2CCCCC2)cc1	23µM	n	n	u	u
O=c1ccc(-c2nc3ccccc3n2C(CCc2ccccc2)c2nc3ccccc3[nH]2)c[nH]1 (centres undefined)	u	n	n	u	n
COc1ccc(C(C(=O)NC2CCCCC2)N(C(=O)CCl)c2ccc(OC)cc2)cc1 (centres undefined)	1.8µM	1.2µM	1.6µM	1.5µM	-90
CC(=O)N1CCC2(CCCN(C(=O)Nc3cccc(F)c3)C2)CC1	n	x	x	n	x
Cn1nccc1CNC(=O)c1c(Cl)cnn1C	n	n	n	n	n
COc1ccc(CN(C)CC(=O)Nc2ccccc2C(=O)NC2CC2)cc1	u	n	n	u	n
C1=Cc2ccccc2/C1=C(\Cc1ccncc1)Oc1ccncc1	11µM	x	x	14µM	x
CC(C)(C)c1ccc(C(=O)N2CCC2(C)C(=O)NS(=O)(=O)c2ccccc2Cl)cc1 (centres undefined)	n	n	n	n	n
Cc1cccc(C)c1OCC(=O)NCC1(N2CCOCC2)CCCCC1	16µM	x	x	u	x
CCOC(=O)c1c(NC(=O)c2ccccc2C)sc2c1CCCC2	n	x	x	u	x
CCCCCN(C(=O)CCC(=O)OCC(=O)N1CCCC(C)C1)c1c(N)n(CCCC)c(=O)[nH]c1=O (centres undefined)	n	n	n	n	n
CCOc1cc(CNCCc2ccccc2)ccc1OCC(=O)NC(C)(C)C	18.4µM	n	n	20.6µM	n
CCOC(=O)c1[nH]c2ccc(Br)cc2c1NC(=O)CCN1CCC(C(=O)OCC)CC1	21µM	n	n	16µM	-64
COC(=O)c1cc(C)[nH]c2c(C)cc3nc4ccccc4c3c12	u	u	u	u	-98
CCn1cc(C2=NC(C(C)C)CO2)c2ccccc21 (centres undefined)	n	n	n	n	n
CCN1CCN(c2nnc(-n3cccc3C(=O)NCc3ccccc3OC)s2)CC1	16.4µM	x	x	u	x
Cc1ccc(NC(=S)NNC(=O)c2c([N+](=O)[O-])c(C)nn2C)cc1	n	5.01µM	5.62µM	n	n
COC(=O)c1cc(C)nc(Nc2nc(C(N)Cc3ccc(Cl)cc3)cs2)n1 (centres undefined)	u	u	n	u	-67.9
CC(C)(CC(=O)OCC(=O)Nc1ccccc1F)CC1=NS(=O)(=O)c2ccccc2N1	23.1µM	n	n	13µM	n
Cc1nn(Cc2ccc(Cl)c(Cl)c2)c(C)c1NC(=O)c1sc2ccccc2c1Cl	u	u	n	14.6µM	n
COc1cc(N(C(C)=O)c2ccc(O)c(C(=O)O)c2)c2ncccc2c1	n	n	n	n	n
COCCn1c(=S)[nH]c2cc(C(=O)NCCc3ccccc3)ccc2c1=O	n	n	n	u	n
SMILES	DT40 TDP1 CPT	HT1080 IDH1KD tx	HT1080-NT tox	DT40 TDP1 no CPT	IL1B secr inh
c1csc(C(c2nnnn2C2CCCCC2)N2CCCC3(CCCCC3)C2)c1 (centres undefined)	u	n	n	23µM	n
COc1cc(NC(=O)Cn2c(=O)n(-c3cccc(C)c3)c(=O)c3c(C)c(C)sc32)cc(OC)c1	21µM	n	n	n	n
Fc1cccc(Cl)c1Cn1nnc2c(NCc3ccccn3)ncnc21	u	n	n	n	-59
O=S(=O)(c1ccc(Cl)cc1)c1nc(-c2ccco2)oc1N1CCOCC1	n	n	n	n	n
CC1=C(C(=O)NCc2cccc(F)c2)C2(CCCCCC2)OC1=O	n	x	x	n	x
O=C(Nc1ncn[nH]1)c1cccc(S(=O)(=O)N2CCOCC2)c1	n	n	n	n	n
Cc1cc(C(=O)N2CCC2(C)C(=O)NS(=O)(=O)c2ccccc2Cl)nn1C (centres undefined)	n	n	n	n	n

Screens: PubChem, National Center for Advancing Translational Sciences (NCATS)
